PubChem BioAssay AID1159580 (chemical genetic matrix, 2015)
Where “and” joins values, the source holds several entries; their conditions need not be identical. Equal values may be shown once. About 2,000 (36%) of roughly 5,500 compounds were called active. Not shown: some 18% with an inconclusive outcome. Cut-off read from the data, not from the text of the source: active = normalized growth mostly below about 0.91 (no sharp cut-off); inconclusive = no clear call, values can overlap the other calls; inactive = mostly above about 0.92. The list shows a part of the results.

Experiment: chemical genetic growth profiling, strain panel (AID 1159580);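 note: tested at 20 µM; growth read once vehicle control cultures reached saturation at 30 °C; 1 = growth at the plate median or of vehicle wells; lower values mean less growth of the strain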
Settings: S. cerevisiae deletion strains, growth OD

Measured: normalized growth

C/C=C(/C)C(=O)O[C@@H]1[C@H](OC(C)=O)[C@@]2(CO)C(CC1(C)C)C1=CCC3[C@@]4(C)CC[C@H](O[C@@H]5O[C@H](C(=O)O)[C@@H](O[C@@H]6O[C@H](CO)[C@@H](O)[C@H](O)[C@H]6O)[C@H](O)[C@H]5O[C@@H]5O[C@H](CO)[C@@H](O)[C@H](O)[C@H]5O)[C@](C)(CO)C4CC[C@@]3(C)[C@]1(C)C[C@H]2O (some centres not stated)
inactive: locus YAL021C, strain ccr4, active compounds read low 1.01 | locus YAL026C, strain drs2, active compounds read low 0.983 | locus YAL030W, strain snc1, active compounds read low 0.987 | locus YBL061C, strain skt5, active compounds read low 0.983 | locus YBR009C, strain hhf1, active compounds read low 0.938 | locus YBR021W, strain FUR4, active compounds read low 0.989 | locus YBR023C, strain chs3, active compounds read low 0.992 | locus YBR171W, strain sec66, active compounds read low 0.996 | locus YBR229C, strain ROT2, active compounds read low 1.01 | locus YBR231C, strain swc5, active compounds read low 0.979 | locus YBR279W, strain paf1, active compounds read low 0.989 | locus YCL011C, strain gbp2, active compounds read low 0.986 | locus YCL016C, strain dcc1, active compounds read low 0.994 | locus YCL029C, strain bik1, active compounds read low 1.03 | locus YCL061C, strain MRC1, active compounds read low 0.981 | locus YCL069W, strain vba3, active compounds read low 0.987 | locus YCR088W, strain abp1, active compounds read low 0.989 | locus YDL005C, strain med2, active compounds read low 0.982 | locus YDL035C, strain GPR1, active compounds read low 1.02 | locus YDL040C, strain nat1, active compounds read low 0.973 | locus YDL074C, strain BRE1, active compounds read low 0.999 | locus YDL101C, strain DUN1, active compounds read low 1.02 | locus YDL185W, strain tfp1, active compounds read low 1.02 | locus YDL192W, strain arf1, active compounds read low 1.02 | locus YDR001C, strain nth1, active compounds read low 0.981 | locus YDR069C, strain doa4, active compounds read low 0.982 | locus YDR101C, strain arx1, active compounds read low 1.01 | locus YDR137W, strain rgp1, active compounds read low 0.975 | locus YDR159W, strain sac3, active compounds read low 0.96 | locus YDR162C, strain NBP2, active compounds read low 1.02 | locus YDR195W, strain ref2 0.929 | locus YDR297W, strain sur2, active compounds read low 0.993 | locus YDR318W, strain mcm21, active compounds read low 1.03 | locus YDR334W, strain swr1, active compounds read low 0.985 | locus YDR335W, strain msn5, active compounds read low 0.989 | locus YDR388W, active compounds read low 1.02 | locus YDR392W, strain spt3, active compounds read low 0.874 | locus YDR502C, strain sam2, active compounds read low 1.02 | locus YEL003W, strain gim4, active compounds read low 0.992 | locus YEL037C, strain rad23, active compounds read low 0.991 | locus YEL061C, strain CIN8 (second series), active compounds read low 0.987 | locus YEL061C, strain CIN8, active compounds read low 1.01 | locus YER015W, strain faa2, active compounds read low 0.983 | locus YER016W, strain bim1, active compounds read low 0.991 | locus YER110C, active compounds read low 1.03 | locus YER111C, strain swi4, active compounds read low 0.968 | locus YER155C, strain BEM2 (second series), active compounds read low 0.997 | locus YER155C, strain BEM2, active compounds read low 0.999 | locus YER167W, strain BCK2, active compounds read low 1.01 | locus YFR010W, strain ubp6, active compounds read low 0.991 | locus YGL078C, strain dbp3, active compounds read low 1.02 | locus YGL086W, strain mad1, active compounds read low 1.03 | locus YGL167C, strain pmr1, active compounds read low 0.987 | locus YGL173C, strain kem1, active compounds read low 0.966 | locus YGL227W, strain vid30, active compounds read low 0.982 | locus YGL240W, strain doc1, active compounds read low 0.97 | locus YGL248W, strain PDE1, active compounds read low 1.01 | locus YGL253W, strain hxk2, active compounds read low 0.974 | locus YGR135W, strain pre9, active compounds read low 1.01 | locus YGR252W, strain gcn5, active compounds read low 0.965 | locus YHR013C, strain ard1, active compounds read low 0.965 | locus YHR027C, strain rpn1, active compounds read low 0.992 | locus YHR030C, strain SLT2, active compounds read low 1.01 and 0.987 | locus YHR079C, strain IRE1 (second series), active compounds read low 1.03 | locus YHR079C, strain IRE1, active compounds read low 0.972 | locus YHR094C, strain hxt1, active compounds read low 1.03 | locus YHR129C, strain ARP1, active compounds read low 1.01 | locus YHR142W, strain chs7, active compounds read low 1.01 | locus YHR200W, strain rpn10, active compounds read low 1.01 | locus YIL066C, strain RNR3, active compounds read low 1.01 | locus YIL073C, strain SPO22, active compounds read low 1.15 | locus YIL125W, strain kgd1, active compounds read low 1.02 | locus YIR030C, strain dcg1, active compounds read low 1.03 | locus YJL092W, strain hpr5, active compounds read low 0.989 | locus YJL095W, strain BCK1 (second series), active compounds read low 0.992 | locus YJL095W, strain BCK1, active compounds read low 1.02 and 0.969 | locus YJL115W, strain asf1, active compounds read low 0.989 | locus YJL129C, strain trk1, active compounds read low 0.984 | locus YJL134W, strain LCB3, active compounds read low 1 | locus YJL154C, strain vps35, active compounds read low 0.987 | locus YJL164C, strain tpk1, active compounds read low 1.01 | locus YJL166W, strain qcr8, active compounds read low 1 | locus YJL168C, strain set2, active compounds read low 1.01 | locus YJL187C, strain SWE1 (second series), active compounds read low 1.02 | locus YJL187C, strain SWE1, active compounds read low 0.996 | locus YJR043C, strain POL32, active compounds read low 0.99 | locus YJR066W, strain TOR1, active compounds read low 1.01
